For assay [1], the target named is Aldehyde dehydrogenase, mitochondrial (Homo sapiens) (UniProt P05091). The experiment in a line: qHTS for Inhibitors of the Aldehyde Dehydrogenase Family (ALDH2) Primary screen (AID 2061308; further: nearly all actives have a fitted effect of over 55% in size). (qHTS replaces the single test concentration by a dilution series.)
Assay [2] deals with Retinaldehyde dehydrogenase 3 (Homo sapiens) (UniProt P47895). Put plainly: qHTS for Inhibitors of the Aldehyde Dehydrogenase Family (ALDH1A3) Primary screen (AID 2061315).

Each structure is given as a SMILES string. Records with an inconclusive call do not appear. Where a call stands in place of a potency, no number is given. Calls of active or inactive are those of the source. The call rests on the fitted dose curve; in most records, active means well fitted curve in the direction sought with a large enough effect; inconclusive means small, poorly fitted or top-dose-only effect, or another doubt; inactive means no such curve, though single readings can be large; an effect the other way counts as inactive or inconclusive.

With `CCOC(=O)C1CCN(C(=O)C2(NC(=O)Nc3ccc(F)cc3F)CCCCC2)CC1`, the Potency entry in assay [1] and in assay [2] was “inactive” each time.

Turning to `Cn1nnnc1Sc1ncnc2scc(-c3cccc(Cl)c3)c12`, the Potency entry in assay [1] and in assay [2] was “inactive” in each case.

For `C/C=C/c1ccc2c(c1)[C@@H](C)[C@H](c1ccc(O)cc1)O2`, the Potency result in assay [1] and in assay [2] was “inactive” throughout.

For `N#Cc1ncc(C(=O)OCC(=O)NC2C3CC4CC(C3)CC2C4)cn1` (centres undefined), the Potency entry in assay [1] and in assay [2] was “inactive” each time.

As to `CC(C)c1cccc2c(-c3ccccc3)cc(-c3ccc(-c4ccc(C(=O)O)cc4)[nH]3)nc12`, the Potency entry in assay [1] and in assay [2] was “inactive” throughout.

In the case of `CCC(=O)NC(c1ccco1)c1cc(Cl)c2cccnc2c1O` (centres undefined), the Potency result in assay [1] and in assay [2] was “inactive” in each case.

As to `O=C(Cc1ccc2ccccc2c1)Nc1nnc(-c2ccncc2)s1`, the Potency result in assay [1] and in assay [2] was “inactive” throughout.

`Cc1ccc(C2N=C(Nc3nc4ccccc4o3)NC3=C2C(=O)CCC3)cc1` (centres undefined): the Potency entry in assay [1] and in assay [2] was “inactive” in each case.

In the case of `O=C(CCCc1ccccc1)NC(c1ccco1)c1cc(Cl)c2cccnc2c1O` (centres undefined), the Potency entry in assay [1] and in assay [2] was “inactive” in each case.

On to `Cc1cc(NS(=O)(=O)c2ccc(NC(=O)Cc3ccc(C)c(C)c3)cc2)no1`, for which the Potency result in assay [1] and in assay [2] was “inactive” in each case.

In the case of `COc1ccc(C2Nc3ccccc3C(=O)N2Cc2ccco2)cc1COc1c(C(C)C)cccc1C(C)C` (centres undefined), the Potency result in assay [1] and in assay [2] was “inactive” throughout.

Take `CC(=O)NC(c1cc(F)c2cccnc2c1O)C1CC1` (centres undefined): the Potency result in assay [1] and in assay [2] was “inactive” in each case.

Consider `Cc1cccc(-c2ccc3ncnc(NCc4cccs4)c3c2)c1`, for which the Potency result in assay [1] and in assay [2] was “inactive” in each case.

As for `CCC1CCC2(C1)N=C(Nc1nc3ccccc3o1)NC1=C2C(=O)CCC1` (centres undefined), the Potency entry in assay [1] and in assay [2] was “inactive” throughout.

With `O=[N+]([O-])c1ccccc1-c1nc(NCc2ccc(-c3cccnc3)cc2)c2ccccc2n1`, the Potency entry in assay [1] and in assay [2] was “inactive” each time.

Regarding `O=C(Cc1ccc(Cl)c(Cl)c1)Nc1ccc(S(=O)(=O)NCc2ccco2)cc1`, the Potency entry in assay [1] and in assay [2] was “inactive” in each case.

Turning to `FC(F)(F)c1ccccc1-c1nc(NCc2cccs2)c2ccccc2n1`, the Potency entry in assay [1] and in assay [2] was “inactive” each time.

With `Cc1ccc(S(=O)(=O)Nc2cnccc2C(=O)Nc2nc(-c3cc4ccccc4o3)cs2)cc1`, the Potency entry in assay [1] and in assay [2] was “inactive” each time.

Consider `COc1ccc(OCc2nnc3n2N=C(c2ccccc2)CS3)cc1`, for which the Potency result in assay [1] and in assay [2] was “inactive” each time.

For `Cc1ccc(S(=O)(=O)Nc2cc(C(=O)Nc3nc(-c4ccccc4)cs3)ccc2Cl)cc1`, the Potency entry in assay [1] and in assay [2] was “inactive” each time.

Turning to `CCOc1ccccc1CNc1ncnc2ccc(-c3c(C)noc3C)cc12`, the Potency result in assay [1] and in assay [2] was “inactive” in each case.

Turning to `O=C(Nc1ncc([S+](=O)([O-])N2CCOCC2)s1)c1cccc(Br)c1`, the Potency entry in assay [1] and in assay [2] was “inactive” each time.

As for `CCOc1ccc(CCNC(=O)c2cc3sccc3n2Cc2ccccn2)cc1OCC`, the Potency entry in assay [1] and in assay [2] was “inactive” throughout.

Regarding `CCCn1c(-c2ccc(F)cc2)nc2c(NCC(C)(C)CN(C)C)nc(C)nc21`, the Potency result in assay [1] and in assay [2] was “inactive” each time.

On to `Cc1cc(C)nc(NC(=S)N2CCN(c3cccc(S(C)=O)c3)CC2)c1` (centres undefined), for which the Potency result in assay [1] and in assay [2] was “inactive” in each case.

As for `C#CCOc1ccc(C(C)=O)cc1-c1nnc2n1N=C(c1ccc(OC)c(O[C@@H]3CCOC3)c1)CS2`, the Potency entry in assay [1] and in assay [2] was “inactive” each time.

Regarding `CCNC(=O)c1ccc(-c2ccc3ncnc(NCC(C)(C)C)c3c2)o1`, the Potency entry in assay [1] and in assay [2] was “inactive” in each case.

Turning to `CC(C)c1cc2c(s1)c1cnn(Cc3ccccc3F)c(=O)c1n2C`, the Potency result in assay [1] and in assay [2] was “inactive” throughout.

In the case of `CC1CC(O)/C=C/C(O)/C=C\C(=O)O1` (centres undefined), the Potency result in assay [1] and in assay [2] was “inactive” each time.

For the molecule `O=C(Cc1ccccc1)Nc1sc2c(c1C(=O)Nc1ccc(Cl)cc1)CCOC2`, the Potency entry in assay [1] and in assay [2] was “inactive” in each case.

For the molecule `COc1ccc(-c2nnc3n2N=C(c2ccc(OC)cc2OC)CS3)cc1`, the Potency result in assay [1] and in assay [2] was “inactive” each time.

For `O=[N+]([O-])c1ccc(CSc2nc3ncc(Br)cc3[nH]2)cc1`, the Potency entry in assay [1] and in assay [2] was “inactive” throughout.

Take `Cc1ccccc1C(=O)N1CCc2cc(-n3cc(NC(=O)Cc4ccccc4)cn3)ccc21`: the Potency entry in assay [1] and in assay [2] was “inactive” throughout.

Consider `C=C(C)C(=O)OC1CC2(C)OC(=CC2=O)C(=C)CC2OC(=O)C(COC)C12` (centres undefined), for which the Potency entry in assay [1] and in assay [2] was “inactive” each time.

Regarding `Cc1cc2c(s1)c1cnn(Cc3c(Cl)cccc3Cl)c(=O)c1n2C`, the Potency result in assay [1] and in assay [2] was “inactive” throughout.

On to `Cc1ccc(Cl)cc1NS(=O)(=O)c1cc2c(cc1Cl)CCC(=O)N2`, for which the Potency result in assay [1] and in assay [2] was “inactive” in each case.

For `CC[C@H]1OC(=O)[C@](C)(F)C(=O)[C@H](C)[C@@H](O[C@@H]2O[C@H](C)C[C@H](N(C)C)[C@H]2O)[C@](C)(OC)C[C@@H](C)C(=O)[C@@H](C)[C@H]2N(CCCCn3cc(-c4cccc(N)c4)nn3)C(=O)O[C@]12C`, the Potency entry in assay [1] and in assay [2] was “inactive” each time.

With `COc1ccc(C2=Nn3c(nnc3-c3ccccc3F)SC2)cc1OCC1CC1`, the Potency entry in assay [1] and in assay [2] was “inactive” in each case.

As for `Cc1noc(C)c1-c1ccc2ncnc(NCc3ccc(F)c(F)c3)c2c1`, the Potency result in assay [1] and in assay [2] was “inactive” throughout.

Regarding `O=C(/C=C/c1ccccc1)OCC1=CC[C@@H]2C(C(=O)O)=CO[C@@H](O[C@@H]3O[C@H](CO)[C@@H](O)[C@H](O)[C@H]3O)[C@H]12`, the Potency result in assay [1] and in assay [2] was “inactive” in each case.

On to `CCN1CCN(c2cc(-c3ccc(F)cc3)c3c(n2)CCCCCC3)CC1`, for which the Potency entry in assay [1] and in assay [2] was “inactive” throughout.

As to `O=C(CSc1nnc(-c2cccc([S+](=O)([O-])N3CCCC3)c2)n1-c1ccccc1)Nc1ccc2c(c1)OCCO2`, the Potency entry in assay [1] and in assay [2] was “inactive” in each case.

The values are drawn from PubChem BioAssay (NCATS).
